The source made the active and inactive calls.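 How the source made its calls, unless noted: active means compounds that lower viability of the colon cancer cells in the luminescence readout, with no numeric limit stated; inactive means the rest.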

The nature of one test: CellTiter-Glo luminescent readout of SW480 viability loss, NPC library primary (AID 1117343). To be noted: CellTiter-Glo luminescence; at 20 µM (top of the series). In general terms: In ATP-based viability assays light output follows the ATP content of the culture.
Regarding `Cc1cccc(C)c1NC(=O)CN1CCCC1=O`, the viability decrease (inhibition) is 0.5% (inactive).

Consider `CC(=O)[C@H]1CC[C@H]2[C@@H]3CC[C@H]4C[C@H](O)CC[C@]4(C)[C@H]3C(=O)C[C@]12C`, for which the viability decrease (inhibition) was 67.8% (active).

Regarding `CC(O)CN1CCN(CC(=O)[O-])CCN(CC(=O)[O-])CCN(CC(=O)[O-])CC1.[Gd+3]` (stereo not given), the viability decrease (inhibition) was -1.9% (inactive).

In the case of `CCCN1CCC[C@@H]2Cc3nc(N)ncc3C[C@H]21`, the viability decrease (inhibition) was -4.6% (inactive).

Regarding `CC(C)c1c(CN(C)C(C)Cc2ccccc2)n(C)n(-c2ccccc2)c1=O` (stereo not given), the viability decrease (inhibition) was 103% (active).

With `Cn1c(CCCC(=O)O)nc2cc(N(CCCl)CCCl)ccc21`, the viability decrease (inhibition) is 18.4% (inactive).

Take `CN1[C@@H]2CC[C@H]1CC(OC(=O)c1cc(Cl)cc(Cl)c1)C2` (stereo not given in full): the viability decrease (inhibition) was 63.5% (active).

For the compound `O=[N+]([O-])c1ccc([As](=O)(O)O)cc1`, the viability decrease (inhibition) is 101% (active).

In the case of `COP(=O)(OC)OC=C(Cl)Cl`, the viability decrease (inhibition) was 26.8% (inactive).

For `FC(F)(F)c1cccc(C2=CCN(CCc3ccc4ccccc4c3)CC2)c1`, the viability decrease (inhibition) is 53.5% (active).

With `COc1ccc(CN2CCNCC2)c(OC)c1OC`, the viability decrease (inhibition) was -6.6% (inactive).

For the compound `COP(=O)(OC)C(O)C(Cl)(Cl)Cl` (stereo not given), the viability decrease (inhibition) is 1.6% (inactive).

With `C#C[C@]1(O)C=C[C@H]2[C@@H]3CCC4=CC(=O)CC[C@@H]4[C@H]3CC[C@@]21CC`, the viability decrease (inhibition) was -18.5% (inactive).

`Cc1ncsc1CCCl`: the viability decrease (inhibition) was 43.8% (inactive).

Regarding `C=CCN1C[C@H](C)N([C@H](c2ccc(C(=O)N(CC)CC)cc2)c2cccc(OC)c2)C[C@H]1C`, the viability decrease (inhibition) was 6% (inactive).

As for `CCCCc1ccc(C(=O)O)nc1`, the viability decrease (inhibition) is 82.1% (active).

In the case of `Cc1ccc(S(=O)(=O)N[C@@H](CCCCN)C(=O)CCl)cc1`, the viability decrease (inhibition) is 12.5% (inactive).

For `c1ccc(C2CC2)c(OCC2=NCCN2)c1`, the viability decrease (inhibition) is 7% (inactive).

On to `Fc1ccc(C(OCCN2CCN(CCCc3ccccc3)CC2)c2ccc(F)cc2)cc1`, for which the viability decrease (inhibition) is 159% (active).

Turning to `CC[N+](CC)(CC)CC`, the viability decrease (inhibition) was 95.5% (active).

Regarding `O=c1n(Cl)c(=O)n(Cl)c(=O)n1Cl`, the viability decrease (inhibition) was 11.6% (inactive).

Turning to `CCCCC/C=C\C/C=C\C/C=C\C/C=C\CCCC(=O)NCC(=O)O`, the viability decrease (inhibition) is 145% (active).

As for `COC[C@@H](NC(C)=O)C(=O)NCc1ccccc1`, the viability decrease (inhibition) was -1% (inactive).

Regarding `CCOC(=O)CC(SP(=S)(OC)OC)C(=O)OCC` (stereo not given), the viability decrease (inhibition) is 27% (inactive).

On to `C[C@]12CC[C@H](O)CC1=CC[C@@H]1[C@@H]2CC[C@]2(C)C(=O)CC[C@@H]12`, for which the viability decrease (inhibition) was 113% (active).

In the case of `O=C(O)Cc1ccccc1`, the viability decrease (inhibition) was 8.6% (inactive).

Consider `CC(C)(C)OC(=O)c1ncn2c1[C@@H]1CCCN1C(=O)c1c(Br)cccc1-2`, for which the viability decrease (inhibition) was -7.5% (inactive).

For the compound `NCC1(CC(=O)O)CCCCC1`, the viability decrease (inhibition) was -3.2% (inactive).

In the case of `Cc1nnc2n1-c1sc(CCC(=O)N3CCOCC3)cc1C(c1ccccc1Cl)=NC2`, the viability decrease (inhibition) was -4.5% (inactive).

As to `CCCC[N+]1(C)[C@@H]2CC(OC(=O)[C@H](CO)c3ccccc3)C[C@H]1[C@@H]1O[C@@H]12` (stereo not given in full), the viability decrease (inhibition) was -15.4% (inactive).

For `CNCC(=O)c1ccc(O)c(O)c1`, the viability decrease (inhibition) is 24.3% (inactive).

As to `C[N+]1(C)[C@@H]2CC[C@H]1CC(OC(=O)C(CO)c1ccccc1)C2` (stereo not given in full), the viability decrease (inhibition) was -13.2% (inactive).

As to `Clc1cccc(SC2CCNCC2)n1`, the viability decrease (inhibition) is 17.2% (inactive).

As for `O=C(NC(=O)c1c(F)cccc1F)Nc1cc(Cl)c(OC(F)(F)C(F)C(F)(F)F)cc1Cl` (stereo not given), the viability decrease (inhibition) is 19.8% (inactive).

For `CC(C)NCC(O)c1ccc(N)c(C#N)c1` (stereo not given), the viability decrease (inhibition) was 40% (inactive).

As for `CN1C[C@@H](NS(=O)(=O)N(C)C)C[C@@H]2c3cccc4c3c(cn4C)C[C@H]21`, the viability decrease (inhibition) is 48% (inactive).

Consider `O=C1NCN(c2ccccc2)C12CCN(CC1COc3ccccc3O1)CC2` (stereo not given), for which the viability decrease (inhibition) is 28.7% (inactive).

`COc1ccc(C(=O)c2c(C)n(CCN3CCOCC3)c3ccccc23)cc1`: the viability decrease (inhibition) was 65% (active).

As for `N#CC(C#N)=Cc1ccc(O)c(O)c1`, the viability decrease (inhibition) was 62.8% (active).

Turning to `O=C(O)c1ccc2[nH]cc(CCCCN3CC=C(c4ccccc4)CC3)c2c1`, the viability decrease (inhibition) is -17.9% (inactive).

The nature of the next test: decreased DLD-1 cellular survival, CellTiter-Glo luminescent readout, NPC compound collection, primary HTS (AID 1117346;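 active means compounds that lower survival of DLD-1 colon cancer cells in the luminescence readout, no cutoff given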). Conditions: DLD-1 viability, CellTiter-Glo luminescence; at 20 µM (top of the series).
Regarding `Cc1cccc(C)c1NC(=O)CN1CCCC1=O`, the viability decrease (inhibition) was -10.5% (inactive).

For `CC(=O)[C@H]1CC[C@H]2[C@@H]3CC[C@H]4C[C@H](O)CC[C@]4(C)[C@H]3C(=O)C[C@]12C`, the viability decrease (inhibition) is 19.9% (inactive).

On to `CC(O)CN1CCN(CC(=O)[O-])CCN(CC(=O)[O-])CCN(CC(=O)[O-])CC1.[Gd+3]` (stereo not given), for which the viability decrease (inhibition) was -6.4% (inactive).

In the case of `CCCN1CCC[C@@H]2Cc3nc(N)ncc3C[C@H]21`, the viability decrease (inhibition) was -14.6% (inactive).

Take `CC(C)c1c(CN(C)C(C)Cc2ccccc2)n(C)n(-c2ccccc2)c1=O` (stereo not given): the viability decrease (inhibition) is 73.2% (active).

As for `Cn1c(CCCC(=O)O)nc2cc(N(CCCl)CCCl)ccc21`, the viability decrease (inhibition) was -5.7% (inactive).

Take `CN1[C@@H]2CC[C@H]1CC(OC(=O)c1cc(Cl)cc(Cl)c1)C2` (stereo not given in full): the viability decrease (inhibition) is 85.1% (active).

Consider `O=[N+]([O-])c1ccc([As](=O)(O)O)cc1`, for which the viability decrease (inhibition) is -9.5% (inactive).

For `COP(=O)(OC)OC=C(Cl)Cl`, the viability decrease (inhibition) is -3.8% (inactive).

With `FC(F)(F)c1cccc(C2=CCN(CCc3ccc4ccccc4c3)CC2)c1`, the viability decrease (inhibition) was 17.3% (inactive).

On to `COc1ccc(CN2CCNCC2)c(OC)c1OC`, for which the viability decrease (inhibition) is 1.5% (inactive).

On to `COP(=O)(OC)C(O)C(Cl)(Cl)Cl` (stereo not given), for which the viability decrease (inhibition) was -13.3% (inactive).

In the case of `C#C[C@]1(O)C=C[C@H]2[C@@H]3CCC4=CC(=O)CC[C@@H]4[C@H]3CC[C@@]21CC`, the viability decrease (inhibition) is -11.8% (inactive).

In the case of `Cc1ncsc1CCCl`, the viability decrease (inhibition) was 72.4% (active).

In the case of `C=CCN1C[C@H](C)N([C@H](c2ccc(C(=O)N(CC)CC)cc2)c2cccc(OC)c2)C[C@H]1C`, the viability decrease (inhibition) is 23.5% (inactive).

Take `CCCCc1ccc(C(=O)O)nc1`: the viability decrease (inhibition) is 3.1% (inactive).

Regarding `Cc1ccc(S(=O)(=O)N[C@@H](CCCCN)C(=O)CCl)cc1`, the viability decrease (inhibition) is -7% (inactive).

For `c1ccc(C2CC2)c(OCC2=NCCN2)c1`, the viability decrease (inhibition) was -2.1% (inactive).

Regarding `Fc1ccc(C(OCCN2CCN(CCCc3ccccc3)CC2)c2ccc(F)cc2)cc1`, the viability decrease (inhibition) was 102% (active).

With `CC[N+](CC)(CC)CC`, the viability decrease (inhibition) was 1.35% (inactive).

Regarding `O=c1n(Cl)c(=O)n(Cl)c(=O)n1Cl`, the viability decrease (inhibition) was -0.1% (inactive).

On to `CCCCC/C=C\C/C=C\C/C=C\C/C=C\CCCC(=O)NCC(=O)O`, for which the viability decrease (inhibition) is 105% (active).

`COC[C@@H](NC(C)=O)C(=O)NCc1ccccc1`: the viability decrease (inhibition) was 9.6% (inactive).

As to `CCOC(=O)CC(SP(=S)(OC)OC)C(=O)OCC` (stereo not given), the viability decrease (inhibition) is -18% (inactive).

As for `C[C@]12CC[C@H](O)CC1=CC[C@@H]1[C@@H]2CC[C@]2(C)C(=O)CC[C@@H]12`, the viability decrease (inhibition) was 8.95% (inactive).

With `O=C(O)Cc1ccccc1`, the viability decrease (inhibition) was 0.45% (inactive).

For `CC(C)(C)OC(=O)c1ncn2c1[C@@H]1CCCN1C(=O)c1c(Br)cccc1-2`, the viability decrease (inhibition) was 7.7% (inactive).

`NCC1(CC(=O)O)CCCCC1`: the viability decrease (inhibition) was -8.35% (inactive).

As for `Cc1nnc2n1-c1sc(CCC(=O)N3CCOCC3)cc1C(c1ccccc1Cl)=NC2`, the viability decrease (inhibition) was -5.7% (inactive).

As to `CCCC[N+]1(C)[C@@H]2CC(OC(=O)[C@H](CO)c3ccccc3)C[C@H]1[C@@H]1O[C@@H]12` (stereo not given in full), the viability decrease (inhibition) was -1.4% (inactive).

Take `CNCC(=O)c1ccc(O)c(O)c1`: the viability decrease (inhibition) is 19.2% (inactive).

On to `C[N+]1(C)[C@@H]2CC[C@H]1CC(OC(=O)C(CO)c1ccccc1)C2` (stereo not given in full), for which the viability decrease (inhibition) was 13.1% (inactive).

As for `Clc1cccc(SC2CCNCC2)n1`, the viability decrease (inhibition) was -11.3% (inactive).

For the compound `O=C(NC(=O)c1c(F)cccc1F)Nc1cc(Cl)c(OC(F)(F)C(F)C(F)(F)F)cc1Cl` (stereo not given), the viability decrease (inhibition) was 16.2% (inactive).

`CC(C)NCC(O)c1ccc(N)c(C#N)c1` (stereo not given): the viability decrease (inhibition) is 9.6% (inactive).

Consider `CN1C[C@@H](NS(=O)(=O)N(C)C)C[C@@H]2c3cccc4c3c(cn4C)C[C@H]21`, for which the viability decrease (inhibition) is 9% (inactive).

Turning to `O=C1NCN(c2ccccc2)C12CCN(CC1COc3ccccc3O1)CC2` (stereo not given), the viability decrease (inhibition) is 3.2% (inactive).

Regarding `COc1ccc(C(=O)c2c(C)n(CCN3CCOCC3)c3ccccc23)cc1`, the viability decrease (inhibition) is 39.5% (inactive).

Consider `N#CC(C#N)=Cc1ccc(O)c(O)c1`, for which the viability decrease (inhibition) was 48.5% (inactive).

`O=C(O)c1ccc2[nH]cc(CCCCN3CC=C(c4ccccc4)CC3)c2c1`: the viability decrease (inhibition) is -14.3% (inactive).

Source of the values: PubChem BioAssay.
